Reference: the supplement of paper PMC11732987, “Enantioselective OTUD7B fragment discovery through chemoproteomics screening and high-throughput optimisation” (Communications Chemistry, 2025)

Key:
Experiment in all cases: log2 ratio of Biotin-Ahx-Ub-VS probe labelling (fragment/DMSO); higher = less target engagement (more negative = stronger competition), active = hit call of the paper (q ≤ 0.05, log2 ratio ≤ -1)
Conditions in all cases: compound concentration: 200 uM; treatment time: 3 h
USP42 = biological target: T1, USP42 (UniProt Q9H9J4)
T1 sequence (whole entry): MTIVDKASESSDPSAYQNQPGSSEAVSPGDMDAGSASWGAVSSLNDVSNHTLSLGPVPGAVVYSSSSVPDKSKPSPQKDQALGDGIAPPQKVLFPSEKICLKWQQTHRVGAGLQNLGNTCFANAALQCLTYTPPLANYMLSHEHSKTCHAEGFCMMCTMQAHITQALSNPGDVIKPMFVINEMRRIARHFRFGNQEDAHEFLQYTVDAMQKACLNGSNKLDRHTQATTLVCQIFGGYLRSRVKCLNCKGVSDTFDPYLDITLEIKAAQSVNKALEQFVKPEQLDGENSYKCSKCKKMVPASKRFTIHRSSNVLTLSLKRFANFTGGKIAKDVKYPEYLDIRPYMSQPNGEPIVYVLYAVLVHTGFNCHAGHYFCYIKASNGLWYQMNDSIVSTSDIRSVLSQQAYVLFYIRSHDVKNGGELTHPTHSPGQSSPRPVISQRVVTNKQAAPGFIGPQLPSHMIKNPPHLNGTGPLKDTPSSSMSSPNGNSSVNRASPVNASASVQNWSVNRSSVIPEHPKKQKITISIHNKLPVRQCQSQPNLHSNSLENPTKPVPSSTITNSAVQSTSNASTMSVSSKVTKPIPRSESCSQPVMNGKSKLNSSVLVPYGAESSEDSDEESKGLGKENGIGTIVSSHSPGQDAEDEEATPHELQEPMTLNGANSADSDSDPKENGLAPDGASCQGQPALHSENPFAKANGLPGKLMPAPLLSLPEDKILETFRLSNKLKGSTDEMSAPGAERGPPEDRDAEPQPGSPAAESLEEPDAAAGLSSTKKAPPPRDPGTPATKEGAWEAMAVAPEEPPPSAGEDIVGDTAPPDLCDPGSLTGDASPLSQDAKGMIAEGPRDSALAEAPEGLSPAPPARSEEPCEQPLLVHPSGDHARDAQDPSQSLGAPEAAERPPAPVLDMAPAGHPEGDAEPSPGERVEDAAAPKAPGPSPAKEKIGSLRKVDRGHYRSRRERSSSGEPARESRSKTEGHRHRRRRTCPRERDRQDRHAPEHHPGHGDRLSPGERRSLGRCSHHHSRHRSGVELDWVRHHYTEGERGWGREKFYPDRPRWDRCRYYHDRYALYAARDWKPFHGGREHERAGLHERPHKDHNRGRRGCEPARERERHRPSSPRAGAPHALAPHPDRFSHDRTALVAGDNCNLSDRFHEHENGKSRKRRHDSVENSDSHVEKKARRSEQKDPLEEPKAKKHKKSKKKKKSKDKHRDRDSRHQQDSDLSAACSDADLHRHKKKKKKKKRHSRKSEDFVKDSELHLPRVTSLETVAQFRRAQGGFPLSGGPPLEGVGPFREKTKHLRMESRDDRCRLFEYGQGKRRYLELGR
How it was run: (§1)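 Labelling with Biotin-Ahx-Ub-VS (0.5 µM final, 1 h) followed a 3 h triplicate treatment of HEK293T lysate (495 µg per sample, Tris/CHAPS/IGEPAL buffer with protease inhibitors) with fragment at 200 µM or vehicle. Labelled DUBs were NeutrAvidin-enriched, digested with LysC and trypsin, and run by diaPASEF LC-MS/MS. The values, average log2 fragment/vehicle ratios by unpaired t-test, come from global-median-normalised Spectronaut label-free quantities. Proteins with ≥2 unique peptides were used.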

USP46 = USP46 (UniProt P62068)
How it was run: as §1

USP47 = biological target: T2, USP47 (UniProt Q96K76)
T2 sequence (whole entry): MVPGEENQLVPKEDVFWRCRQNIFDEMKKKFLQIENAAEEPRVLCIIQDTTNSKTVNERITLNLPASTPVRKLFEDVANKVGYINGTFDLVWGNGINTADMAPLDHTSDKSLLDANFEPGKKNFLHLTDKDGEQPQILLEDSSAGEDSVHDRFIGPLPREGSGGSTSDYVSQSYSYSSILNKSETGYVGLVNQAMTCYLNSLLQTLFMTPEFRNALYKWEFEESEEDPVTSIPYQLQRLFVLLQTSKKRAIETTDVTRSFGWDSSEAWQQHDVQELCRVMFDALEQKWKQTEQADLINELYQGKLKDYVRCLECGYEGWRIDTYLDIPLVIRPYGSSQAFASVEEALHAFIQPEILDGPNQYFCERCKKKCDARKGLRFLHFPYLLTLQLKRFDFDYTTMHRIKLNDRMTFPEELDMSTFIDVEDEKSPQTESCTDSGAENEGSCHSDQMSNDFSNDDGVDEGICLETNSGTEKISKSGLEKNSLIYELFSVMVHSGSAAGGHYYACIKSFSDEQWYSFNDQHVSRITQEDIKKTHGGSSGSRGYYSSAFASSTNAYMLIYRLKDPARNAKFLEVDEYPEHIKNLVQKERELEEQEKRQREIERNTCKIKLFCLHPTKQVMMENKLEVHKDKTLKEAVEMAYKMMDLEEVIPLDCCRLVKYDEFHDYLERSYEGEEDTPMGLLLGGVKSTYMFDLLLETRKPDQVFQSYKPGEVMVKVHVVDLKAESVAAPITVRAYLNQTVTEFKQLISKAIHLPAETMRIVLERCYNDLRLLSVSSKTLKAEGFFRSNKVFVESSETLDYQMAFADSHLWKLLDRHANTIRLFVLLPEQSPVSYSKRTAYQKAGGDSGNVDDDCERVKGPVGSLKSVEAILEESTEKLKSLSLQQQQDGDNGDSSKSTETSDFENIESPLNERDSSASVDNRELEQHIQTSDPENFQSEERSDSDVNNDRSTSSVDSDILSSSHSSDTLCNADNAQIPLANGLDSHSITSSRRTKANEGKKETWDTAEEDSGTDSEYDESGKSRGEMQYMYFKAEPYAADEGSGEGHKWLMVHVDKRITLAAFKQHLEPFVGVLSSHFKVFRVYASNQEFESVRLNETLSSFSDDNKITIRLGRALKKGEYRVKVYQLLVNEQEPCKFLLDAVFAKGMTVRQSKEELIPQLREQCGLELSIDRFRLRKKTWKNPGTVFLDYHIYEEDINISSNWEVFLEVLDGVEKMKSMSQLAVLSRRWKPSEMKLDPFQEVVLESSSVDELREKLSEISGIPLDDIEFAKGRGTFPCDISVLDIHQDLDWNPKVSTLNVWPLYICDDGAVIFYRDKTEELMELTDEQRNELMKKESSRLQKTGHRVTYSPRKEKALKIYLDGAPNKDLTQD
How it was run: as §1

USP48 = biological target: T3, USP48 (UniProt Q86UV5)
T3 sequence (whole entry): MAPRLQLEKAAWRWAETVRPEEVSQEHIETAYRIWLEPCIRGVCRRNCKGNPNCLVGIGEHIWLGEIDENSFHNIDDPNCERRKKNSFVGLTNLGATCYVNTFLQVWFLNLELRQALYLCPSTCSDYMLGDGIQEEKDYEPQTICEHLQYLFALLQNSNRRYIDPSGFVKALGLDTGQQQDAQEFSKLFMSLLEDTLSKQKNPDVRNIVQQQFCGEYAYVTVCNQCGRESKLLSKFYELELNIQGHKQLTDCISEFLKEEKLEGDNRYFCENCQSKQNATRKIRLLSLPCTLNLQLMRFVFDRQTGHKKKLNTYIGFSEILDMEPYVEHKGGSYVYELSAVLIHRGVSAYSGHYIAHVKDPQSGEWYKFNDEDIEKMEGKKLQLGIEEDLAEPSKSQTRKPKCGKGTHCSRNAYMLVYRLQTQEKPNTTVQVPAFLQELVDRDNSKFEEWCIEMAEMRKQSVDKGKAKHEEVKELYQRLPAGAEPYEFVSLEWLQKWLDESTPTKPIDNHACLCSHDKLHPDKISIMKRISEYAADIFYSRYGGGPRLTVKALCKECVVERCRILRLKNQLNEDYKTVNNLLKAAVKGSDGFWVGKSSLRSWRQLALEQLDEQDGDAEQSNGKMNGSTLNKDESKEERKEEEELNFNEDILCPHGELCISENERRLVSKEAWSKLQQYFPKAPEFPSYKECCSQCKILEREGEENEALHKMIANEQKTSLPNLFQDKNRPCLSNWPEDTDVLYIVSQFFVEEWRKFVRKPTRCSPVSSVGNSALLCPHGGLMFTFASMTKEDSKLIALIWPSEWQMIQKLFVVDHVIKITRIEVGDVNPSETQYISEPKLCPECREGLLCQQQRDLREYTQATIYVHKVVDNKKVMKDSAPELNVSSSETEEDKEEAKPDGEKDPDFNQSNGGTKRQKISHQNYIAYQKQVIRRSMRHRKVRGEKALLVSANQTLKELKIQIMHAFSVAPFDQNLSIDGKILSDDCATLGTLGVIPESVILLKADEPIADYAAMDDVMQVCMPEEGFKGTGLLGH
How it was run: as §1

USP5 = biological target: T4, USP5 (UniProt P45974)
T4 sequence (whole entry): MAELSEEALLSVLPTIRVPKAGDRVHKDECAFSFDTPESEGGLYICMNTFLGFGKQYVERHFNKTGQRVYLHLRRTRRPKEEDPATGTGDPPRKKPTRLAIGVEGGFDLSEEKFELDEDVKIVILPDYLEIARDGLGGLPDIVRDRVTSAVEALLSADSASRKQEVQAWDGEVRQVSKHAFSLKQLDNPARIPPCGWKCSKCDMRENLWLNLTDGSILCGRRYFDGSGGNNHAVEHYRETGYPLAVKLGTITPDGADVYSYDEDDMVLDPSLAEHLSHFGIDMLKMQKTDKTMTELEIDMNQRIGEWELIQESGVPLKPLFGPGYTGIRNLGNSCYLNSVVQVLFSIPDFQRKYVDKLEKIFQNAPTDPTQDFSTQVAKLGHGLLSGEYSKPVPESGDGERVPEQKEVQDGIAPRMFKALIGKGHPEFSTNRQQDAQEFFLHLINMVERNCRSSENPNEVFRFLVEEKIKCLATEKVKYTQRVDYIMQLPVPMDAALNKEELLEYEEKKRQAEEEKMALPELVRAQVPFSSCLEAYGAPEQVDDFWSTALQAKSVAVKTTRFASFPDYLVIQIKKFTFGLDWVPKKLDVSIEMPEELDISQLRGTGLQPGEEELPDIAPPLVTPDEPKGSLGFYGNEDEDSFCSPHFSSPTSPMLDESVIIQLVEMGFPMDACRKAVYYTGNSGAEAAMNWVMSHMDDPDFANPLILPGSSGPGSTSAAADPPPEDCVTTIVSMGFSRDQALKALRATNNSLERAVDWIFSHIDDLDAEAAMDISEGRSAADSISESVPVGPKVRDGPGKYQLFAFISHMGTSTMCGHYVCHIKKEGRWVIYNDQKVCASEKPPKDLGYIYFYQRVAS
How it was run: as §1

USP54 = USP54 (UniProt Q70EL1)
How it was run: as §1

USP7 = USP7 (UniProt Q93009)
How it was run: as §1

USP8 = biological target: T5, USP8 (UniProt P40818)
T5 sequence (whole entry): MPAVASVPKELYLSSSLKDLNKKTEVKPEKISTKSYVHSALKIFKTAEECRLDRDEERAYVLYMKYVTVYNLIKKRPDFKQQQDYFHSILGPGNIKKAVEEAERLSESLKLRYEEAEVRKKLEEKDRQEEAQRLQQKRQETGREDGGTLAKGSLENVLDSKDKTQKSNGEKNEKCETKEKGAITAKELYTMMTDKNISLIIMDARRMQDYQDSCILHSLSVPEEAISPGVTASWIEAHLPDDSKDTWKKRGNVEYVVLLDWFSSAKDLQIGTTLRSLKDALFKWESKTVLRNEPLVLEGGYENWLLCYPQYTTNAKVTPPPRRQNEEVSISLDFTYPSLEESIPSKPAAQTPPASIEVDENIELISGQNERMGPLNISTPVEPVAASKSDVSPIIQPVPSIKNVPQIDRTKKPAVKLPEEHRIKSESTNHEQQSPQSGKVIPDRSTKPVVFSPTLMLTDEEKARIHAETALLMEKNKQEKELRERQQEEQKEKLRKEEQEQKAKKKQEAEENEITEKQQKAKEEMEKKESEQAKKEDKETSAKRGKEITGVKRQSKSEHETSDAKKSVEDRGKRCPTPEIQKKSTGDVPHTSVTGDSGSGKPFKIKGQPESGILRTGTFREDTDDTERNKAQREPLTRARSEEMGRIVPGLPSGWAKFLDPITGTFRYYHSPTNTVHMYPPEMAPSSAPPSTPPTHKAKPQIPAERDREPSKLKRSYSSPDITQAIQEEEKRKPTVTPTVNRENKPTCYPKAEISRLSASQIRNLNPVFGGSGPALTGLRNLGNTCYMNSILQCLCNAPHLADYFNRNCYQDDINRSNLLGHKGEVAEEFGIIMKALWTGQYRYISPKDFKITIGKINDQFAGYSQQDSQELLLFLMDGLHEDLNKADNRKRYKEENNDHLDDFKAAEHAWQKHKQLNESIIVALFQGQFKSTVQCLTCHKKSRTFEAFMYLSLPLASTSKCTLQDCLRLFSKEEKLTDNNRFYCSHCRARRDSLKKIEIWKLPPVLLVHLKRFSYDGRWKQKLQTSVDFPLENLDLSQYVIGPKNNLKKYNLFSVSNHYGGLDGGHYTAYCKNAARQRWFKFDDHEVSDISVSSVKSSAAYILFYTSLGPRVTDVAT
How it was run: as §1

USP9X = USP9X (UniProt Q93008)
How it was run: as §1

UniProt O00487 = biological target: UniProt O00487
How it was run: as §1

Measured: log2 ratio of Biotin-Ahx-Ub-VS probe labelling

Chain of UniProt O00487 (O00487 whole entry): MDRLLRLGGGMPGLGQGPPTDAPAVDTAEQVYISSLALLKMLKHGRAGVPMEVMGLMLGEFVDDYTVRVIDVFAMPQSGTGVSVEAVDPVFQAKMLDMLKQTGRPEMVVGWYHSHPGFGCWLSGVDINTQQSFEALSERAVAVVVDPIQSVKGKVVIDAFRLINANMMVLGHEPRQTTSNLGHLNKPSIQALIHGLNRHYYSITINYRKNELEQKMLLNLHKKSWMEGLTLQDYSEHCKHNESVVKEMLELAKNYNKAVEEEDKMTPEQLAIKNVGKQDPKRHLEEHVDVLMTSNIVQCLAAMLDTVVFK
Chain of USP9X (Q93008 whole entry): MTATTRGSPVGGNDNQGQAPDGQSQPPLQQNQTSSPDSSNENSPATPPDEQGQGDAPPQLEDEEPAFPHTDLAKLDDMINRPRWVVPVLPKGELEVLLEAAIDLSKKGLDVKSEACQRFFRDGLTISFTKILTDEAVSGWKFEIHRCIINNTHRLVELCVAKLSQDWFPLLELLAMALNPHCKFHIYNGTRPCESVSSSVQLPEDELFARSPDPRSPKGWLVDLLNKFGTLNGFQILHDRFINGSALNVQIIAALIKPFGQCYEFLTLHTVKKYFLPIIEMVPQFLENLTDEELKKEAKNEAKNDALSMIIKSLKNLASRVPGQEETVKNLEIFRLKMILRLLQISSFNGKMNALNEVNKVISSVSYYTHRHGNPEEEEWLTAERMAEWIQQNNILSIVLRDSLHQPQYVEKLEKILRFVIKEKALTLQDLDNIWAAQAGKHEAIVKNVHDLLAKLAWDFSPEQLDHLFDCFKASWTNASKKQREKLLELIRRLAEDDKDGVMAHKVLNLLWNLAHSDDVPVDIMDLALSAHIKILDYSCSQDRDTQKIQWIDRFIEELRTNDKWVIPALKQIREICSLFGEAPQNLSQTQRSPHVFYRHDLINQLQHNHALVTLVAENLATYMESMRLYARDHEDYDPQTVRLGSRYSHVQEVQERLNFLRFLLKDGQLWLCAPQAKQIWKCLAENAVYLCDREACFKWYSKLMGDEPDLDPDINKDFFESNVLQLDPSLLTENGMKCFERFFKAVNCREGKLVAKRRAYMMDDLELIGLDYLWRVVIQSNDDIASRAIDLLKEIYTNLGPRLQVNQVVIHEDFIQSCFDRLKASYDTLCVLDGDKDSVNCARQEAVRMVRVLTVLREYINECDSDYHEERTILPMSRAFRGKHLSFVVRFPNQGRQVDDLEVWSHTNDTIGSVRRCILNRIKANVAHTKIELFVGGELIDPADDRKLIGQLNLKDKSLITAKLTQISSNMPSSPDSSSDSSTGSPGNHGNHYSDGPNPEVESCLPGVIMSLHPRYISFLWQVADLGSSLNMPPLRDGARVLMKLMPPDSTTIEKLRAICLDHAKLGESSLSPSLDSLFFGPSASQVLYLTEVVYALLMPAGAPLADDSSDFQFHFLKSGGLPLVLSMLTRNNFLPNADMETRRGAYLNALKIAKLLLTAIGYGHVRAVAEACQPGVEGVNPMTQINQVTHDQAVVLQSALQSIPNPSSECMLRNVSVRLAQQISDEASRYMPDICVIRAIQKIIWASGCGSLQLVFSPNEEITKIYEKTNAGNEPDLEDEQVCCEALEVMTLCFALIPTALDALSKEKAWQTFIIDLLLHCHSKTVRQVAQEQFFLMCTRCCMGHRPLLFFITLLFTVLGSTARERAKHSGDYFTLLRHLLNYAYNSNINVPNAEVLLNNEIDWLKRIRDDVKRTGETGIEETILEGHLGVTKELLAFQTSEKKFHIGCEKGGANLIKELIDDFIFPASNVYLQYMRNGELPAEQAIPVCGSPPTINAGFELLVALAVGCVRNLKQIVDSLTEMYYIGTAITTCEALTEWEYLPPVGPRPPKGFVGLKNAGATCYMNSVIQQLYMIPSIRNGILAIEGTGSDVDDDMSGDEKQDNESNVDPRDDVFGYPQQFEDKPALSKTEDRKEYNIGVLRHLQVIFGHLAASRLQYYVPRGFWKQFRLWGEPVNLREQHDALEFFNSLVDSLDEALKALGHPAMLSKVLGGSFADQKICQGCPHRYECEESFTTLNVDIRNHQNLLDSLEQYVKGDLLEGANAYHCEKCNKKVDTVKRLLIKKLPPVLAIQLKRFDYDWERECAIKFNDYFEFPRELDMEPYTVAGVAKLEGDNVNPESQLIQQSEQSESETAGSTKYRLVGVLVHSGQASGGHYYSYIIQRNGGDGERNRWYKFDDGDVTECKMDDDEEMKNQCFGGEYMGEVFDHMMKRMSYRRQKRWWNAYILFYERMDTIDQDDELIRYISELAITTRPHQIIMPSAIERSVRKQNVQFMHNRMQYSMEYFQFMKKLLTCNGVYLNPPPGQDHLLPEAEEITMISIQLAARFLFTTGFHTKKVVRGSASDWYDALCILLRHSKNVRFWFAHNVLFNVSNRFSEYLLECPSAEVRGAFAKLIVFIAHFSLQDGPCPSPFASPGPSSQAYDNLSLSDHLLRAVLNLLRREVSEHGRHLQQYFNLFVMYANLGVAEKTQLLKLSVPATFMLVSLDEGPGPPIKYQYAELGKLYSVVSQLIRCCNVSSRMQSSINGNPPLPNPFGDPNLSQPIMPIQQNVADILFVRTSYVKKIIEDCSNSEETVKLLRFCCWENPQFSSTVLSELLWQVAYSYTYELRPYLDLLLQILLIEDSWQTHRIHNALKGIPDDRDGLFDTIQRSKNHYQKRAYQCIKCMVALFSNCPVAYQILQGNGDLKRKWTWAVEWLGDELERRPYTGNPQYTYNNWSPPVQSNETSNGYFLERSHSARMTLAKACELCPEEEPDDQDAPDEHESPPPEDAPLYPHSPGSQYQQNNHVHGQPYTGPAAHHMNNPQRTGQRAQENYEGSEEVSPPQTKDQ
Chain of USP7 (Q93009 whole entry, looked up): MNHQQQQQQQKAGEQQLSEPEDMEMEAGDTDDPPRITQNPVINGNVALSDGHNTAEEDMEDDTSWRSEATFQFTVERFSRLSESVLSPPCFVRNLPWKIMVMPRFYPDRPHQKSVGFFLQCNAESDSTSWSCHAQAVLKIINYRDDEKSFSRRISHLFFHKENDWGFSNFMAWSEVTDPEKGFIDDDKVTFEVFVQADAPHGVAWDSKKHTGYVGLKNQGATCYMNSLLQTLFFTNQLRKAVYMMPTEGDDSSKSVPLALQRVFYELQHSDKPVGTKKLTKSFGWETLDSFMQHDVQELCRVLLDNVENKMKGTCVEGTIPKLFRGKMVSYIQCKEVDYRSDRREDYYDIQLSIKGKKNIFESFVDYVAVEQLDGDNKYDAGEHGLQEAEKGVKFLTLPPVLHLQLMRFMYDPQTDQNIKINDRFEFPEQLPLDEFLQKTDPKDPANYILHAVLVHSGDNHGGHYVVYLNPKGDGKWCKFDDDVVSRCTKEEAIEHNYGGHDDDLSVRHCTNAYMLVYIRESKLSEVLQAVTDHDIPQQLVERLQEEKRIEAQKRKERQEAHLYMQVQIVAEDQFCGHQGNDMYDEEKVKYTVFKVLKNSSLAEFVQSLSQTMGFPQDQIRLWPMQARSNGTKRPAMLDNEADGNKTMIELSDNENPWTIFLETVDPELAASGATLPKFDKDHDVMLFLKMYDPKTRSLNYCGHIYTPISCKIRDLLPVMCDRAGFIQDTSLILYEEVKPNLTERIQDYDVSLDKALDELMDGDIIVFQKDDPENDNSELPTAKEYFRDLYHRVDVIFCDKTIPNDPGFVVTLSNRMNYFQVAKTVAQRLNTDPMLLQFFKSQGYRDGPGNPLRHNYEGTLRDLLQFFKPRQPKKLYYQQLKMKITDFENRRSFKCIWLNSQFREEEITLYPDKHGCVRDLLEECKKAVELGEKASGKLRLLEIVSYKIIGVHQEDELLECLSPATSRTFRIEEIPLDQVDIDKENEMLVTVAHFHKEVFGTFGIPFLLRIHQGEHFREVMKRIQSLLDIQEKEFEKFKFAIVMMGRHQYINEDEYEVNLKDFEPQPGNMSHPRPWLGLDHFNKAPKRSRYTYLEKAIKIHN
Chain of USP46 (P62068 whole entry): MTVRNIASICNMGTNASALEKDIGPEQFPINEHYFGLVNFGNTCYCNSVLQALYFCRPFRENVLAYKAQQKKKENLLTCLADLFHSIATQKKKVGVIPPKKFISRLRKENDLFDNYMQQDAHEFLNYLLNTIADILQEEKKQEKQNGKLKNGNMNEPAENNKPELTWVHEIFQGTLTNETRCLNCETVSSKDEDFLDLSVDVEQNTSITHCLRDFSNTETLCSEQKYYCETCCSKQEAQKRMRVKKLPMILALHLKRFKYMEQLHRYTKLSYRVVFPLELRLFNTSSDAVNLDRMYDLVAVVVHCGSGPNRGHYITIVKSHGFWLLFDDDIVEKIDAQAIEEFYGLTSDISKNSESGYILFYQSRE

Cc1c(NC(=O)CCl)c(=O)n(-c2ccccc2)n1C
inactive: USP42 0.238 | USP46 0.0574 | USP47 -0.882 | USP48 -0.0273 | USP5 -0.287 | USP54 0.0174 | USP7 -0.431 | USP8 0.0124 | USP9X 0.00112 | UniProt O00487 -0.111
